Experimental data reported in PubChem BioAssay (EPA / NIEHS).
Inconclusive results are not listed. Activity calls are given as the source filed them. Rule for the calls, unless noted: active = hit-call score of the fitted dose curve at least 0.9, where 1 is the maximum; inactive = score below 0.9.

Experiments:
[1] = CCTE_Shafer_MEA_acute_firing_rate_mean: CCTE's Neural Acute Assay for Mean Firing Rate, Shafer Lab (AID 2284009);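 note: analyzed for loss of signal so actives lower firing rate relative to DMSO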
Method in brief: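 Spontaneous spiking of primary rat cortical networks, DIV 13/15, 37 C. Compound 0.03-40 uM, n ≥3 wells; 40 min baseline vs 40 min treated. Endpoint fitted in loss-of-signal direction against DMSO.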

[2] = CCTE_Harrill_HTTr_Viability_MCF7: CCTE's 6-hour Cell Viability Assessment for the High-Throughput Transcriptomics (HTTr) Platform, in MCF-7 cells cultured in DMEM + 10% fetal bovine serum, Harrill Lab (AID 2284010)
Method in brief: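 Propidium iodide exclusion, imaged by high-content analysis, gauged viability after a six-hour exposure across eight concentrations. Cells were MCF-7 grown in DMEM with 10% fetal bovine serum; fits run in both directions against DMSO.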

[3] = CCTE_Shafer_MEA_acute_burst_number: CCTE's Neural Acute Assay for Single-Electrode Bursts, Shafer Lab (AID 2284013)
Method in brief: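 Burst totals were derived with adaptive spike detection (8x rms threshold) on filtered signals from rat cortical cultures; change relative to pre-treatment baseline after 40-min compound exposure (0.03-40 uM) was fitted in the negative direction against DMSO.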

[4] = CCTE_Shafer_MEA_acute_burst_duration_mean: CCTE's Neural Acute Assay for Mean Burst Duration, Shafer Lab (AID 2284014);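 note: hits are decreases in mean burst duration relative to DMSO controls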
Method in brief: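 Acute exposure of mature rat cortical networks (DIV 13 or 15) grown on microelectrode arrays to 0.03-40 uM compound. Mean burst duration compared with the 40-min pre-dose baseline over a 40-min post-dose recording at 37 C.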

[5] = CCTE_Shafer_MEA_acute_per_burst_spike_number_mean: CCTE's Neural Acute Assay for Average Number of Spikes Per Burst, Shafer Lab (AID 2284015);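 note: hits are decreases in mean spikes per burst versus baseline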
Method in brief: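 Read-out: percent change in mean spikes per burst, each well's post-exposure 40-min recording versus its own 40-min baseline. Rat cortical cultures, DIV 13 or 15, compounds 0.03-40 uM; DMSO is negative control, loss-of-signal fitting.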

[6] = CCTE_Shafer_MEA_acute_interburst_interval_mean: CCTE's Neural Acute Assay for Mean Interburst Interval, Shafer Lab (AID 2284016);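 note: percent change of mean interburst interval versus each well's own pre-dose baseline; curves fitted for decrease in interburst interval relative to DMSO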
Method in brief: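 Rat cortical cultures, DIV 13/15; 20 min equilibration, 40 min baseline, compound 0.03-40 uM, 40 min re-recording, 37 C. Spikes detected at 8x rms noise (300-5000 Hz band-pass). Endpoint: % change in interburst interval, fitted in loss direction vs DMSO.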

[7] = CCTE_Shafer_MEA_acute_burst_percentage_mean: CCTE's Neural Acute Assay for Percentage of Spikes in a Burst, Shafer Lab (AID 2284017)
Method in brief: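 Rat cortical cultures, DIV 13/15, 37 C. Spikes detected at 8x rms noise (300-5000 Hz band-pass). Burst spikes/total spikes averaged across electrodes per well; % change post- vs pre-treatment (40 min each), loss-of-signal fit vs DMSO.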

[8] = CCTE_Shafer_MEA_acute_burst_percentage_std: CCTE's Neural Acute Assay for Standard Deviation of Burst Percentage, Shafer Lab (AID 2284018);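 note: fitted in the negative direction so actives lower burst percentage SD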
Method in brief: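 Primary rat cortical neurons on 16-electrode MEA wells were recorded 40 min at baseline (DIV 13 or 15), then 40 min after compound (0.03-40 uM), at 37 C. Well value is SD across electrodes of spikes-in-bursts/total spikes; endpoint is percent change, DMSO-referenced.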

[9] = CCTE_Shafer_MEA_acute_per_network_burst_spike_number_mean: CCTE's Neural Acute Assay for Average Number of Spikes in a Network Burst, Shafer Lab (AID 2284019)
Method in brief: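 Acute exposure of rat primary cortical networks (DIV 13/15) on MEAs; adaptive spike detection at 8x rms noise, 37 C. Percent change in spikes per network burst after 40 min with compound (0.03-40 uM), negative direction vs DMSO.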

[10] = CCTE_Shafer_MEA_acute_per_network_burst_spike_number_std: CCTE's Neural Acute Assay for Standard Deviation of Number of Spikes in a Network Burst, Shafer Lab (AID 2284020);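 note: fitted for decrease in spike-number SD versus DMSO so actives lower it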
Method in brief: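 Acute MEA exposure, rat cortical neurons, 0.03-40 uM. Per-well % change versus own baseline; DMSO as negative control.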

[11] = CCTE_Shafer_MEA_acute_network_burst_percentage: CCTE's Neural Acute Assay for Percentage of Network Bursts, Shafer Lab (AID 2284022);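 note: curves fitted for loss so actives lower network burst percentage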
Method in brief: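 Cortical neurons from rat were grown over microelectrode arrays and used on day 13 or 15 in vitro. Wells with at least 10 active electrodes received test chemical at 0.03-40 uM. Activity during 40 min of exposure was compared with the preceding 40-min baseline.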

[12] = CCTE_Shafer_MEA_acute_cross_correlation_area: CCTE's Neural Acute Assay for Area of Cross Correlation, Shafer Lab (AID 2284024);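 note: rat primary cortical neuron networks on 48-well MEA at DIV 13 or 15 with 40 min exposure; area under pooled inter-electrode spike cross-correlation near zero lag as percent change from own baseline; curves fitted for loss of cross-correlation area so actives lower synchrony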
Method in brief: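 Acute exposure of mature rat cortical networks (day 13 or 15 post-plating) to 0.03-40 uM compound. Spontaneous spiking on MEA, 40 min pre- and post-dose at 37 C.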

[13] = CCTE_Shafer_MEA_acute_cross_correlation_HWHM: CCTE's Neural Acute Assay for Cross Correlation at Half Width at Half Maximum, Shafer Lab (AID 2284026);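 note: spontaneous network firing of rat primary cortical neurons on multiwell microelectrode arrays; percent change per well from pre-dose baseline in spike cross-correlogram half width; hits are a decrease in cross-correlogram half width relative to DMSO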
Method in brief: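 Primary cortex (rat), MEA, DIV 13/15; compound 0.03-40 uM; 40 min pre + 40 min post at 37 C; spike threshold 8x rms; wells need ≥10 active electrodes; endpoint = % change in cross-correlogram HWHM vs baseline, DMSO negative control.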

[14] = CCTE_Harrill_HTTr_Apoptosis_MCF7: CCTE's 6-hour Apoptosis Assessment for the High-Throughput Transcriptomics (HTTr) Platform, in MCF-7 cells cultured in DMEM + 10% fetal bovine serum, Harrill Lab (AID 2284011)
Method in brief: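 Cells are dosed with test chemicals at eight concentrations and imaged 6 hours later for caspase-3/7 activity using a green fluorogenic detection reagent. Activity is fitted in both directions against DMSO controls.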

[15] = CCTE_Harrill_HTTr_CellCount_MCF7: CCTE's Cell Proliferation Assessment for the High-Throughput Transcriptomics (HTTr) Platform, Harrill Lab (AID 2284012; active = hit-call score of the fitted dose curve at least 0.9, where 1 is the maximum;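 note: cells exposed to compound for six hours; intended direction is loss of nuclei count meaning fewer cells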)
Method in brief: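 Cell count from high-content imaging of Hoechst-labeled nuclei serves as viability/growth readout. Chemicals were applied to MCF-7 cells in eight concentrations for six hours, with fitting in both directions relative to DMSO.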

Measured: outcome

CCCCCCCCCCCCCCCCCC(=O)O
not listed: [14] | [15]
inactive: all other assays above

COc1cc(-c2nc(NC(=O)c3cc4cc(C)cc(C)c4n3CC(=O)O)sc2CCC2CCCCC2)c(OC)cc1Cl
inactive: [2]

CCCCCC(=O)O
inactive: [2]

C[C@]12C=CC(=O)C=C1CC[C@@H]1[C@@H]2C(=O)C[C@@]2(C)[C@H]1CC[C@]2(O)C(=O)CO
inactive: [2] | [14] | [15]

Cc1nc(-c2ccc3c(c2)CCN(CCC2CCC(NC(=O)/C=C/c4ccc(F)cc4)CC2)CC3)no1 (stereo not drawn)
inactive: [2] | [14] | [15]

CCCCCCCCCCCCCO
inactive: [2] | [14] | [15]

CCCCCCOCCO
inactive: [2]

CC(=O)OCCOCCOCCOC(C)=O
inactive: [2] | [14]

CCCCC(CC)COC(=O)CC(C(=O)OCC(CC)CCCC)S(=O)(=O)O (stereo not drawn)
inactive: [2] | [14] | [15]

Nc1ccc(S(=O)(=O)c2ccc(N)cc2)cc1
inactive: [2] | [14] | [15]
